High-throughput results (PubChem BioAssay)
In the library only some 10% were active in any assay of this set; here they are far more common.
HP1b chromo inh: inhibitors of HP1-beta chromodomain binding to methylated histone tails | P83916 | AlphaScreen HP1-beta / biotin-H3K9me3 peptide binding | Potency, µM (top dose mostly 114 µM), for inactives: top-dose activity change, negative = inhibition, actives largely listed as inhibitors | 0.56% of 390,000 active; note: potency is the fitted concentration of half-maximal effect; nearly all actives have a fitted effect of over 70% in size
Target sequence (P83916 whole entry, looked up): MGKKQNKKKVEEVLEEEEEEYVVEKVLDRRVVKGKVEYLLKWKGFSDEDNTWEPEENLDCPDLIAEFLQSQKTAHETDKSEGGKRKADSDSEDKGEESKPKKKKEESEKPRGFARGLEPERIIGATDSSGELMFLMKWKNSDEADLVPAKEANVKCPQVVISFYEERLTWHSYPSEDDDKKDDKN
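Compound inhibition of the preformed complex between 50 nM HP1-beta and 50 nM biotinylated H3K9me3 peptide was read by AlphaScreen. Buffer was PBS pH 7.4 with 0.01% Tween-20. Incubations ran 30 min at room temperature, with 10 ug/mL donor/acceptor beads.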
Six1-Eya2 blk: Six1/Eya2 interaction inhibition; AID 651725; 0.56% of 360,000 active; Q15475+O00167; AlphaScreen GST-Six1/His-Eya2 binding, biochemical; hits give low values; activity change, % (concentration not given with the values); in the data active = activity change below about -65%; inconclusive = mostly about -30% to -63%; note: % is set by controls: 0 for no effect and ±100 for the full control effect
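AlphaScreen with GST-Six1 and His-Eya2 (5X mix: 250 nM and 500 nM), glutathione donor and nickel acceptor beads; buffer 50 mM Tris pH 8.0, 300 mM NaCl, 1 mM TCEP; 1 h at 37 C in the dark.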
G9a inh: blocks human histone lysine methyltransferase G9a; Q96KQ7; G9a H3K9 monomethylation, AlphaScreen, 2 h; Potency, µM (doses to about 102 µM), for the others: at the highest dose activity, negative = inhibition, actives largely listed as inhibitors; 8.8% of 350,000 active; note: potency is the fitted concentration of half-maximal effect; % is set by controls: 0 for no effect and ±100 for the full control effect; nearly all actives have a fitted effect of over 75% in size
Target sequence (Q96KQ7 913-1193 limits assumed): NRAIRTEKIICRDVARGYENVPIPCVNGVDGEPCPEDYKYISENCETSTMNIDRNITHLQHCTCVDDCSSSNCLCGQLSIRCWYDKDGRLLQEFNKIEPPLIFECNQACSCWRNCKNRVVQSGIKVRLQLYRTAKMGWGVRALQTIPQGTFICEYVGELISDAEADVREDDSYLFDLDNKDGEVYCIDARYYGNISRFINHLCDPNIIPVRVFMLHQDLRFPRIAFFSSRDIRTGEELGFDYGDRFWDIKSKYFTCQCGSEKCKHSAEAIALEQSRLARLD
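G9a (20 nM) preincubated 15 min RT with compounds, then 500 nM biotinylated H3K9 peptide and 20 uM SAM added; 2 h RT reaction. Monomethyl-H3K9 product detected by AlphaScreen with anti-H3K9me1 antibody, streptavidin donor and anti-rabbit IgG acceptor beads.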
CtBP-E1A inh: blocks the CtBP interaction with E1A; AlphaScreen GST-E1A/His-CtBP binding, 1536-well; hits give low values; activity change, % (no concentration beside the values); 0.49% of 340,000 active; in the data active = activity change below about -65%; inconclusive = mostly about -30% to -63%; note: % is set by controls: 0 for no effect and ±100 for the full control effect
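AlphaScreen with 125 nM GST-E1A and 125 nM His-CtBP (5X stocks) in Tris pH 8.0, 300 mM NaCl, BSA, Tween 20, TCEP. Compounds preincubated 2 h at 37 deg C, then glutathione donor/nickel acceptor beads added for 1 h at 37 deg C in dark.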
BAZ2B block: blocks human BAZ2B. Q9UIF8. AlphaScreen BAZ2B-H3K14Ac peptide displacement. Potency, µM (doses to about 114 µM), for inactives: at the top dose activity change, negative = inhibition, most hits filed as inhibitors. 4.4% of 360,000 active. AID 504333; note: potency is the fitted concentration of half-maximal effect; % is set by controls: 0 for no effect and ±100 for the full control effect; nearly all actives have a fitted effect of over 60% in size
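BAZ2B (50 nM) with biotin-H3(5-23)K14Ac peptide (50 nM) in PBS pH 7.4, 0.01% Tween-20, preformed 30 min, then compound 30 min at room temperature; top concentration 110uM. AlphaScreen streptavidin donor/nickel chelate acceptor beads (10 ug/mL final), 20 min dark, signal read.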
JMJD2A Tudor inh: JMJD2A Tudor domain (human) inhibition | O75164 | AlphaScreen JMJD2A-Tudor / H3K4me3 peptide binding | Potency, µM (doses to about 114 µM), without a hit: at the top dose activity change, negative = inhibition, most hits filed as inhibitors | 4.4% of 390,000 active | AID 504339; note: potency is the fitted concentration of half-maximal effect; % is set by controls: 0 for no effect and ±100 for the full control effect; nearly all actives have a fitted effect of over 50% in size
Active calls of the source: *; u = inconclusive; x = no result given; [ ] = another dose, or the depositor's remark. Unless noted, calls come from the whole dose curve; as a rule, active = well fitted inhibition curve with a large enough effect; inconclusive = small, poorly fitted or top-dose-only effect; inactive = no such curve, though single readings can be large or run the other way.

SMILES	HP1b chromo inh	Six1-Eya2 blk	G9a inh	CtBP-E1A inh	BAZ2B block	JMJD2A Tudor inh
COc1cc(CNCCc2c[nH]c3ccccc23)ccc1OCc1ccc(F)cc1	u	u	u	5	50µM*	u
O=[N+]([O-])c1cc([N+](=O)[O-])c2cccnc2c1Oc1ccccc1O	71µM*	-65*	3.2µM*	u	28µM*	22µM*
NNC(=O)c1ccc(NS(=O)(=O)c2ccc(Br)cc2)cc1	x	x	u	x	-11%	x
Cc1ccc(S(=O)(=O)CCc2nnc(NC(=O)c3ccco3)s2)cc1	40%	9	-8%	5	4%	-2%
Cc1ccc(NS(=O)(=O)c2ccc3[nH]c4c(c3c2)CCCC4)cc1N(C)C	u	x	u	x	32µM*	35µM*
N#C/C(=C\c1coc2ccccc2c1=O)C(N)=S	u	-7	1.8µM*	-13	u	-32%
CN(CCO)S(=O)(=O)c1ccc2c(c1)C(=NN)c1cc(S(=O)(=O)N(C)CCO)ccc1-2	12%	-1	-5%	-9	-15%	-15%
O=C1CCCC(O)=C1N=Nc1cccc(C(=O)O)c1	-26%	-15	28µM*	0	x	89µM*
COc1cc(C2CC(=O)Oc3c(C(CCN4CCCC(C)C4)c4ccc(N(C)C)cc4)c(OC)cc(OC)c32)cc(OC)c1OC (stereo not given)	u	u	u	-22	35µM*	40µM*
CSc1ccc(CN2CCN(C(=O)c3ccncc3)CC2)cc1	-1%	-3	-3%	-7	-13%	-6%
Cc1nn2c(=S)[nH]nc2[nH]c1=O	-16%	-3	7.1µM*	-22	x	28µM*
CCCCOc1ccc(-c2n[nH]c(=S)n2Cc2ccccc2)cc1	2%	-3	20µM*	1	-1%	-22%
NC(=O)CSc1nnc(-c2cc3ccccc3o2)n1Cc1ccccc1	45%	0	u	5	-2%	1%
Cc1cc(=O)c2c(N(C)C)cccc2[nH]1	x	-25	x	-1	x	x
CCN(CC)CCNCc1cc(Cl)c(OCC(=O)Nc2ccccc2)c(OC)c1	45%	2	45µM*	4	-31%	-2%
Cc1ccc(CCCOC(=O)C[N+]2(C)CCOCC2)cc1	27%	6	10µM*	5	-20%	35µM*
COc1ccc(N/N=C(\C#N)C(=N)N2CCOCC2)cc1	12%	-5	28µM*	-4	-31%	-31%
Cc1c(C(=O)NC2CCN(Cc3ccccc3)C2)oc2ccc(Br)cc12 (stereo not given)	2%	-9	35µM*	-18	u	u
COC(=O)C1=C(C(=O)OC)[C@@H]2N(C)c3ccc(OC)cc3[C@@]23C[C@@H](C(=O)OC)N(C(=O)CC(C)C)C3=N1	u	u	x	-30	x	50µM*
O=C(COC(=O)c1ccc(Br)o1)Nc1ccc(N2CCOCC2)cc1	14%	0	22µM*	1	-4%	-22%
CC(C)CC(=O)OCC(=O)Nc1ccccc1Sc1ccccc1	131%	25	108%[59 µM]	17	97%	116%
CCCN1CNc2c(c(=O)[nH]c(=S)n2CCc2ccc(OC)c(OC)c2)C1	35%	10	u	-6	-20%	1%
Cc1ccsc1C(=O)Nc1nnc(-c2ccco2)o1	51%	-22	-11%[59 µM]	u	79µM*	-27%
COc1ccccc1CN1CCC2(CC1)CCN(C(=O)c1ccncc1)CC2	x	x	-11%[12.7 µM]	x	x	x
CCN(c1ccccc1)S(=O)(=O)c1ccc(Cl)c(NC(=O)CN2CCCCCC2)c1	22µM*	6	-109%[59 µM]	-2	50µM*	0.71µM*
Cc1cc([N+](=O)[O-])nn1CC(=O)Nc1cccc2nonc12	-5%	-7	56µM*	4	u	-35%
O=C(O)c1cccc(N/N=C/c2cn(-c3ccccc3)nc2-c2cccs2)c1	-2%	-11	35µM*	1	u	u
CCC(C)n1c(SCc2ccc(C(C)(C)C)cc2)nc2ccsc2c1=O (stereo not given)	43%	x	24%[59 µM]	x	11%	10%
COc1cc(NS(=O)(=O)c2ccc(NC(C)=O)cc2)ncn1	5%	5	u	11	-2%	-26%
